Experimental data reported in PubChem BioAssay (NCATS).
Several values for one entry are separate records, joined by “and”; a condition that tells them apart may be missing. Equal values may be shown once. Results filed as inconclusive are left out. Activity calls are given as the source filed them. Unless noted, the call rests on the fitted dose curve; in most records, active means well fitted curve in the direction sought with a large enough effect; inconclusive means small, poorly fitted or top-dose-only effect, or another doubt; inactive means no such curve, though single readings can be large; an effect the other way counts as inactive or inconclusive.

Assays:
[1] = biological target: Thyroid hormone receptor beta (Homo sapiens) (UniProt P10828); test: qHTS assay for small molecule agonists of thyroid hormone receptor beta signaling (AID 588545; calls by dose curve;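 further: 0% = DMSO only and 100% = 10 nM T3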)
Procedure, shortened: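 Stimulation of a TR-driven beta-lactamase reporter was quantified in GripTite HEK 293 cells. Compound series ran for 18 hrs; curves were normalized to T3 and DMSO controls and fitted to yield EC50.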

[2] = biological target: Thyroid hormone receptor beta (Homo sapiens) (UniProt P10828); test: qHTS assay for small molecule antagonists of thyroid hormone receptor beta signaling (AID 588547; active means well fitted inhibition curve with a large enough effect in the signal ratio, with a control signal flat, not every such curve was filed as active; the % refers to the signal ratio;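 further: cells stimulated with 0.4 nM T3 agonist during compound exposure; series mostly up to about 77 µM; on the % scale 0 is the no-effect control and ±100 the full control effect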); conditions: TR-UAS-bla HEK293, beta-lactamase ratio, antagonist mode, 18 h
Procedure, shortened: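 TR-UAS-bla GripTite HEK293 cells in 2% charcoal/dextran FBS medium; compounds 0.59 nM to 92 uM with T3 at 0.4nM final, 18 h at 37 C. Beta-lactamase read by CCF4 fluorescence (460/530 nm); Hill fits gave IC50 and efficacy.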

[3] = biological target: Voltage-gated inwardly rectifying potassium channel KCNH2 (Homo sapiens) (UniProt Q12809); test: qHTS Assay for Small Molecule Inhibitors of the Human hERG Channel Activity (AID 588834);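 further: lower thallium flux fluorescence means stronger hERG block; nearly all actives have a fitted effect of over 50% in size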; further: potency means the concentration at half of the fitted maximal effect
Procedure, shortened: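 Thallium serves as surrogate for K+ influx through BacMam-delivered hERG in U2OS cells. Compounds are added for about 10 minutes after dye loading; stimulation buffer then starts flux, monitored kinetically on FDSS.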

[4] = qHTS of Trypanosoma Brucei Inhibitors: LOPAC Validation (AID 624147); further: 0% is about no effect
Procedure, shortened: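 Enzyme and substrate buffer are dispensed first and compound is pin-transferred. ADP at 130 uM final then starts the reaction, which runs 45 min at room temperature. Detection reagent is added for 10 min before luminescence is imaged.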

[5] = biological target: Glucagon-like peptide 1 receptor (Homo sapiens) (UniProt P43220); test: qHTS of GLP-1 Receptor Agonists: LOPAC Validation (AID 624148);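 further: 0% is about no effect; higher luminescence signal means agonism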
Procedure, shortened: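 HEK293 cells stably co-expressing GLP-1R and a cAMP-responsive luciferase reporter, plated 12 hours before compound, then incubated 4-6 hr at 37 deg C. Luminescence read 12 min after detection reagent.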

[6] = qHTS of Nrf2 Activators: LOPAC Validation (AID 624149); further: 0% is about no effect
Procedure, shortened: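 Luciferase signal from ARE activation, read with Steady-Glo after 30 min at room temperature. Compounds were pin-transferred onto AREc32_Fluc cells (1000/well, OPTI-MEM/5% FBS, seeded overnight) and left 24 hr at 37 deg C.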

[7] = HTS Assay for Allosteric Antagonists of the Human D2 Dopamine Receptor: Hit Validation in HTRF (AID 624455);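 further: stable D1 dopamine receptor cell line scored for blocking the D1 response; on the % scale 0 is the no-effect control and ±100 the full control effect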
Procedure, shortened: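 Inhibition of the D1-mediated response was measured by HTRF. Cells used were a line stably expressing the D1 dopamine receptor.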

[8] = qHTS assay for small molecule agonists of retinoid X receptor alpha signaling (AID 588544; calls by dose curve); conditions: HEK293T RXRa-UAS-bla, beta-lactamase reporter, 18 h; 530 nm emission
[9] = biological target: Retinoic acid receptor RXR-alpha (Homo sapiens) (UniProt P19793); test: as above
[10] = qHTS assay for small molecule antagonists of retinoid X receptor alpha signaling (AID 588546; active means well fitted inhibition curve with a large enough effect in the signal ratio, with a control signal flat, not every such curve was filed as active; the % refers to the signal ratio;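 further: cells stimulated with 9-cis-retinoic acid as agonist; on the % scale 0 is the no-effect control and ±100 the full control effect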); conditions: HEK293T RXRa-UAS-bla, beta-lactamase ratio, antagonist mode; measured here: W530 green channel, cytotoxicity proxy
Procedure, shortened: (§1)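 Beta-lactamase reporter inhibition, read as CCF4 fluorescence ratio (ex 405, em 460/530 nm) after 2 h at RT. HEK293T UAS-bla cells, 2500/well, were stimulated with 9-cis-RA at 500 or 100 nM final alongside test compound for 18 h at 37 C.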

[11] = biological target: Retinoic acid receptor RXR-alpha (Homo sapiens) (UniProt P19793); test: as above; conditions: HEK293T RXRa-UAS-bla, beta-lactamase ratio, antagonist mode
Procedure, shortened: as §1

[12] = biological target: Luciferin 4-monooxygenase (Photinus pyralis) (UniProt P08659); test: Biochemical firefly luciferase enzyme assay for NPC (AID 624030); further: nearly all actives have a fitted effect of over 70% in size; further: potency means the concentration at half of the fitted maximal effect
Procedure, shortened: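 Purified P. pyralis luciferase at 10 nM in 50 mM Tris Acetate (final), luminescence read within 5 minutes of enzyme addition to compounds. Activity normalised to PTC124 versus DMSO; concentration-response curves classed by r2, magnitude and activity.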

[13] = S16 Schwann cell viability assay (CellTiter-Glo assay) (AID 624031); further: nearly all actives have a fitted effect of over 70% in size; further: potency means the concentration at half of the fitted maximal effect
Procedure, shortened: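 Luminescent ATP read-out (CellTiter-Glo) after 24 h compound exposure of native S16 rat Schwann cells at 37 °C. Signals were normalized between cell-free wells and DMSO-treated cells, set as 0% activity.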

[14] = S16 Schwann cell PMP22 intronic element firefly luciferase assay (AID 624032); further: nearly all actives have a fitted effect of over 30% in size; further: potency means the concentration at half of the fitted maximal effect
Procedure, shortened: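 Rat S16 Schwann cells stably carrying firefly luciferase driven by a PMP22 intronic element, in 10% FBS, treated 24 h at 37 C. ONE-Glo luminescence normalized to PTC124 control and DMSO (0%); curves classed by r2, magnitude and activity.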

[15] = S16 Schwann cell PMP22 intronic element beta-lactamase assay (AID 624044; calls by dose curve; further: nearly all actives have a fitted effect of over 15% in size; further: potency means the concentration at half of the fitted maximal effect)
Procedure, shortened: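 Beta-lactamase reporter under a PMP22 intronic regulatory element in stable S16 rat Schwann cells; 24 h compound exposure. 460 nm blue signal normalized between DMSO (0%) and potassium clavulanate, with 535 nm FRET tracking viability; curves classed by r2 and response.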

[16] = biological target: Vitamin D3 receptor (Homo sapiens) (UniProt P11473); test: qHTS assay for small molecule agonists of vitamin D receptor signaling (AID 588543; calls by dose curve;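 further: 0% = DMSO basal and 100% = reference agonist control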)
Procedure, shortened: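 VDR-UAS-bla HEK293T cells, 2000/well, 2% charcoal-stripped FBS; compound titration 16 h at 37 C; CCF4 beta-lactamase ratio read. Normalized to 50 nM 1-alpha,25-dihydroxyvitamin D3 (100%) and DMSO; Hill fit gives EC50, efficacy.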

[17] = Cytotoxicity counterscreen for NFkB agonists and antagonists (AID 624476);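 further: cells exposed to compound for 48 hours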; further: potency means the concentration at half of the fitted maximal effect
[18] = qHTS Assay for Identification of Small Molecule Agonists for NFkB Signaling Pathway. (AID 624478);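 further: compounds tested together with TNF alpha at its EC50 of 10 pM; 0% is about no effect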
Procedure, shortened: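 Compounds were added with 10 pM TNF alpha (EC50 level) to ME-180 NFkB-bla cells in low-serum Opti-MEM and incubated 5 hrs at 37 C. Beta-lactamase FRET read-out used 405 nm excitation and 460 and 530 nm emission.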

[19] = qHTS Assay for Identification of Small Molecule Antagonists for NFkB Signaling Pathway. (AID 624479; calls by dose curve;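 further: pathway stimulated with TNF alpha; potency means the concentration at half of the fitted maximal effect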)

Vitamin D3 receptor (Homo sapiens), sequence (P11473 whole entry, looked up): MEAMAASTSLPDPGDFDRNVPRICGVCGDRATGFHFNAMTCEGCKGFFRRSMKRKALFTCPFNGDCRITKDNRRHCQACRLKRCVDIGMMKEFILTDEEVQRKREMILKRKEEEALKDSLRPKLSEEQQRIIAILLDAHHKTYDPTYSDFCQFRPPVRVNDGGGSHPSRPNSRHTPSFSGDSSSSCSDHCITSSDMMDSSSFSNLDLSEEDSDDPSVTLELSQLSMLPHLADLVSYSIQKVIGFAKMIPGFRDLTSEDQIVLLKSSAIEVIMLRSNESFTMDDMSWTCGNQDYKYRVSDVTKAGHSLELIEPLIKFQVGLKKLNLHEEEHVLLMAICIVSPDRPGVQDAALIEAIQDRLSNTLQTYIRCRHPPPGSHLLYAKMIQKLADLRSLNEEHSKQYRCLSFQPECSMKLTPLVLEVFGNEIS
Glucagon-like peptide 1 receptor (Homo sapiens), sequence (P43220 whole entry, looked up): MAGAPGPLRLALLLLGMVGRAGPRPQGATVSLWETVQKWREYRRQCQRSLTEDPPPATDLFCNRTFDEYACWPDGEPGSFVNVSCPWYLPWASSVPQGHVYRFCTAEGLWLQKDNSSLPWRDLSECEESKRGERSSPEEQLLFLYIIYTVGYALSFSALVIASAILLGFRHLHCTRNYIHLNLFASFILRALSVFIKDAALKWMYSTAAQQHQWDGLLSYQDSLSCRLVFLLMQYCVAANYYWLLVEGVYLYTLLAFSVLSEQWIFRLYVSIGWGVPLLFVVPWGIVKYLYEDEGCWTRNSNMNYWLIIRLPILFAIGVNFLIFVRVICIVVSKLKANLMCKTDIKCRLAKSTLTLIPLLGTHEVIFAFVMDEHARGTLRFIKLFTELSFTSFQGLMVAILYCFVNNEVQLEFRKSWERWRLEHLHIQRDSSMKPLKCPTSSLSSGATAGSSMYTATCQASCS
Thyroid hormone receptor beta (Homo sapiens), sequence (P10828 whole entry, looked up): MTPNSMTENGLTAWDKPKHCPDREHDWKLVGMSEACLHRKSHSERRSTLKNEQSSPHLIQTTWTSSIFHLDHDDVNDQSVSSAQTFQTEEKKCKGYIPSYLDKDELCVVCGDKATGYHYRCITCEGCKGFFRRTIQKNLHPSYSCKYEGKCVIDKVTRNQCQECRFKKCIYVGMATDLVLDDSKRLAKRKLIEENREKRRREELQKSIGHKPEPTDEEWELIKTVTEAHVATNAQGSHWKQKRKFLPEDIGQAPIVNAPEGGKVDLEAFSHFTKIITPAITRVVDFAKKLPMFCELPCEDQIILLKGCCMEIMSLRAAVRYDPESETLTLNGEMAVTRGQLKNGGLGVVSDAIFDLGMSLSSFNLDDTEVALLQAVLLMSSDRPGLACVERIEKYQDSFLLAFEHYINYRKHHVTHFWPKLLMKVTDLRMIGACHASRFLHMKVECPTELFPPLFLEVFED
Voltage-gated inwardly rectifying potassium channel KCNH2 (Homo sapiens), sequence (Q12809 whole entry, looked up): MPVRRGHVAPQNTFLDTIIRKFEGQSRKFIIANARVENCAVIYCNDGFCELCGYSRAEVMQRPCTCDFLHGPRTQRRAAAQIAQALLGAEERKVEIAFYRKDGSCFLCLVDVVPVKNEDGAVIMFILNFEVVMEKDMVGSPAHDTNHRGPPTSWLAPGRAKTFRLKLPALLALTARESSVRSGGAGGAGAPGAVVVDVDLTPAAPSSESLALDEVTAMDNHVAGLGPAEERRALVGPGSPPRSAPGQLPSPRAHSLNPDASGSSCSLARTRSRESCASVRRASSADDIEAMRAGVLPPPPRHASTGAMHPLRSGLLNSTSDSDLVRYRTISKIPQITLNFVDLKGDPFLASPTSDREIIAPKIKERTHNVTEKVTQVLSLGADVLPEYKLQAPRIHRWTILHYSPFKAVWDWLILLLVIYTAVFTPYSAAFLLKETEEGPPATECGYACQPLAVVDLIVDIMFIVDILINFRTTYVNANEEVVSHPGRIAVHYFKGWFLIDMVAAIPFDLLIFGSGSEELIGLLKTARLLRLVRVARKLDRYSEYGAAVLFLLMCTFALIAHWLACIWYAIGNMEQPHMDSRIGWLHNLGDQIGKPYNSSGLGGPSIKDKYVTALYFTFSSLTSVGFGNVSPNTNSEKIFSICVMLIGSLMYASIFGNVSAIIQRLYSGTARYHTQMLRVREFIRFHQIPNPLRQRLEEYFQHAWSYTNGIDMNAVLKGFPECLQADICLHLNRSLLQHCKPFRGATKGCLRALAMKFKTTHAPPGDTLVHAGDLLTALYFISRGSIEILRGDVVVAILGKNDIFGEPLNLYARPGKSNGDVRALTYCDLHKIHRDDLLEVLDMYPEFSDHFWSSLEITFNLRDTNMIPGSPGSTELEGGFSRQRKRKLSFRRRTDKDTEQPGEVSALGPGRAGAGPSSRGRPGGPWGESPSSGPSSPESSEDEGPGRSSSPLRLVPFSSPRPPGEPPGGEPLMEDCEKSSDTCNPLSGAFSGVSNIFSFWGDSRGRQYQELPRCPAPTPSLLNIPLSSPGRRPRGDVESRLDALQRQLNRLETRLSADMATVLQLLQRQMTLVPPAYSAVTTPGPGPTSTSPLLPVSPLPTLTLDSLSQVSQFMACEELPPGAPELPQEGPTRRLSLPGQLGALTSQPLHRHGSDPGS
Retinoic acid receptor RXR-alpha (Homo sapiens), sequence (P19793 whole entry, looked up): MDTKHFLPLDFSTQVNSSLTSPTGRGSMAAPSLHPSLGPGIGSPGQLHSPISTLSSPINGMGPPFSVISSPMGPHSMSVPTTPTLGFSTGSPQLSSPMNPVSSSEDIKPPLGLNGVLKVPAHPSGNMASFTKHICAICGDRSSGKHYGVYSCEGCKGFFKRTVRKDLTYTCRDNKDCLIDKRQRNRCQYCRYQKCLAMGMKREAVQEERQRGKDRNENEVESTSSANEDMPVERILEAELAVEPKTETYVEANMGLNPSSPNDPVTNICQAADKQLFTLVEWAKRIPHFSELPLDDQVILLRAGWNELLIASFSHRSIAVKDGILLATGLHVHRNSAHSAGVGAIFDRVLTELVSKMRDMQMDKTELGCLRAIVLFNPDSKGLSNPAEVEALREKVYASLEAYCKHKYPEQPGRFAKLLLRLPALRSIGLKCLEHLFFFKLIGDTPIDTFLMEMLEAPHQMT
Luciferin 4-monooxygenase (Photinus pyralis), sequence (P08659 whole entry, looked up): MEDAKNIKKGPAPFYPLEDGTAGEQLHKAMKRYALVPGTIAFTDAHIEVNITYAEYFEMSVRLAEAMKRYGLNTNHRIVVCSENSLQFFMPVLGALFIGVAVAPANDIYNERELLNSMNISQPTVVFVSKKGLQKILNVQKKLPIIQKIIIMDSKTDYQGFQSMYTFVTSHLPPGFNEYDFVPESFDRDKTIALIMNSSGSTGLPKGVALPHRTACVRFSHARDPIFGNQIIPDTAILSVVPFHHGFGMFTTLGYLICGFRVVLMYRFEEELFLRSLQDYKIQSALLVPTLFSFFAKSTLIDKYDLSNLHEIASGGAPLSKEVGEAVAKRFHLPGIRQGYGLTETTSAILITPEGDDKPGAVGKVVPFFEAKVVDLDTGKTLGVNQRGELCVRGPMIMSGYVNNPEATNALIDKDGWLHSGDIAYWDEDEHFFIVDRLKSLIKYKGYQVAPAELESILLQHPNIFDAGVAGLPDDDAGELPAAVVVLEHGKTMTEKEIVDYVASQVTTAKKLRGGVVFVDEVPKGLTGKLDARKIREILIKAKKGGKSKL

O=c1cc(-c2ccc(O)cc2)oc2cc(O)cc(O)c12
inactive: outcome [1] | activity change % (negative = inhibition) [2] -28.1% | Potency [3] | outcome [4] | outcome [5] | outcome [6] | outcome [7]

O=c1[nH]cnc2c1ncn2[C@H]1CC[C@@H](CO)O1
inactive: outcome [9] | outcome [1] | max response [11] 9.86% | activity change % (negative = inhibition) [2] 9.23% | Potency [3] | Potency [12] | Potency [13] | Potency [14] | Potency [15]
-5.91%: max response [10]
0.954% and -9.72%: max response [8]

CC(C(=O)O)c1ccc(-c2ccccc2)c(F)c1 (centres undefined)
inactive: Potency [3]

O=c1cc(-c2ccccc2)oc2cc(O)cc(O)c12
inactive: outcome [1]

Cc1cnc(C(=O)O)c[n+]1[O-]
inactive: Potency [3] | Potency [12] | Potency [13] | Potency [14]

CC1=C(/C=C/C(C)=C/C=C/C(C)=C/C(=O)Nc2ccc(O)cc2)C(C)(C)CCC1
inactive: outcome [16] | Potency [3] | Potency [12] | Potency [13] | outcome [4] | outcome [5] | outcome [6] | outcome [7] | outcome [18]
active: Potency [14] 4.05 µM | Potency [15] 11.2 µM | Potency [17] 20.9 µM | Potency [19] 21.1 µM

O=C(O)c1cc(-c2ccccc2)nc2ccccc12
9.45%: max response [10]
26.3%: max response [8]
active: Potency [12] 18.6 µM
inactive: outcome [16] | outcome [9] | outcome [1] | max response [11] -7.59% | activity change % (negative = inhibition) [2] 5.82% | Potency [3] | Potency [13] | Potency [14]

OC[C@@H](O)[C@H](O)[C@H](O)[C@@H](O)CO
inactive: Potency [3]

CCN(CC)CCOC(=O)c1ccc(N)cc1
inactive: Potency [3] | Potency [12] | Potency [13] | Potency [14] | outcome [4] | outcome [5] | outcome [6] | outcome [7]

O=C(O)Cc1cccc2ccccc12
-5.32% and -9%: max response [8]
inactive: outcome [16] | outcome [9] | max response [11] 3.25% and 2.98% | activity change % (negative = inhibition) [2] 9.53% and -11.8% | Potency [3] | Potency [12] | Potency [13] | Potency [14]
4.01% and -7.8%: max response [10]

CCN(CC)C(=O)c1ccc(O)c(OC)c1
inactive: Potency [3] | Potency [12] | Potency [13] | Potency [14] | outcome [4] | outcome [5] | outcome [6] | outcome [7]

CN(C)CCC(c1ccccc1)c1ccccn1 (centres undefined)
-9.83%: max response [8]
-6.63%: max response [10]
inactive: outcome [16] | outcome [9] | outcome [1] | max response [11] -4.45% | activity change % (negative = inhibition) [2] -6.32% | Potency [12] | Potency [13] | Potency [14] | outcome [4] | outcome [6] | outcome [7]

NC[C@@H]1O[C@@H](O[C@H]2[C@@H](O)[C@H](O[C@@H]3[C@@H](O)[C@@H](N)C[C@H](N)[C@H]3O[C@H]3O[C@H](CN)[C@@H](O)[C@@H](O)[C@H]3N)O[C@H]2CO)[C@H](N)[C@@H](O)[C@@H]1O
inactive: Potency [12]

CN1C[C@H]2c3ccccc3Oc3ccc(Cl)cc3[C@@H]2C1
inactive: Potency [12]

CO[C@@H](C(=O)N1Cc2[nH]nc(NC(=O)c3ccc(N4CCN(C)CC4)cc3)c2C1)c1ccccc1
inactive: Potency [17] | outcome [18]

CC/C(=C(\c1ccccc1)c1ccc(OCCN(C)C)cc1)c1ccccc1
active: Potency [13] 32.2 µM
inactive: Potency [12] | outcome [4] | outcome [5] | outcome [6] | outcome [7]

O=C(O)c1c(Cl)c(Cl)c(Cl)c(Cl)c1-c1c2cc(I)c(=O)c(I)c-2oc2c(I)c(O)c(I)cc12
active: Potency [3] 12.6 µM | Potency [12] 25.6 µM
inactive: Potency [13] | Potency [15]

C[N+](C)(C)CC(=O)O
inactive: outcome [5] | outcome [6] | outcome [7]

O=C(NCCN1CCOCC1)c1ccc(Cl)cc1
inactive: Potency [3] | Potency [12] | Potency [14] | outcome [4] | outcome [5] | outcome [6] | outcome [7]

CC(=O)Oc1cc2c(s1)CCN(C(C(=O)C1CC1)c1ccccc1F)C2 (centres undefined)
inactive: Potency [12]

COc1cccc(-c2cc(=O)c3ccccc3o2)c1N
inactive: Potency [3] | outcome [4] | outcome [5] | outcome [6] | outcome [7]

CC(C)(C)c1ccc(C(O)CCCN2CCC(C(O)(c3ccccc3)c3ccccc3)CC2)cc1 (centres undefined)
active: Potency [13] 16.1 µM
inactive: Potency [12] | Potency [14] | outcome [4] | outcome [5] | outcome [7]

Clc1ccc(C(c2ccc(Cl)cc2)n2cc[n+](CC(OCc3ccc(Cl)cc3Cl)c3ccc(Cl)cc3Cl)c2)cc1 (centres undefined)
inactive: outcome [4] | outcome [5] | outcome [6] | outcome [7]

COc1cc2ncnc(Nc3ccc(F)c(Cl)c3)c2cc1OCCCN1CCOCC1
active: Potency [14] 36.1 µM
inactive: Potency [12] | Potency [15] | Potency [17] | outcome [18]

CCN(CC)CCNC(=O)c1ccc(N)cc1
inactive: Potency [12] | Potency [13] | Potency [14] | outcome [4] | outcome [6] | outcome [7]

Clc1ccc(COC(Cn2ccnc2)c2ccc(Cl)cc2Cl)cc1 (centres undefined)
inactive: Potency [12] | Potency [13] | Potency [15]

COc1ncc(-c2ccc3nccc(-c4ccnnc4)c3c2)cc1NS(=O)(=O)c1ccc(F)cc1F
active: Potency [17] 1.05 µM | Potency [19] 11.9 µM
inactive: outcome [18]

Clc1ccc(Cn2c(CN3CCCC3)nc3ccccc32)cc1
active: Potency [3] 1.41 µM and 3.98 µM
inactive: Potency [12] | Potency [13] | Potency [15] | outcome [4] | outcome [5] | outcome [6] | outcome [7]
